Among the data in PubChem BioAssay are inhibition and fluorescence ratio values, retold here.

“And” between values parts separate entries of the source, which are not always exact repeats. Identical values can stand only once. Values without a mark were called inactive. The source made the active and inactive calls. Rule as the data show it, unless noted: active = inhibition above about 28%; inactive = the rest.

One experiment has as its target Single-stranded DNA-binding protein (Escherichia coli (strain K12)) (UniProt P0AGE0). Kind of experiment: SSB-ssDNA binding inhibitors – biochemical, fluorescence polarization, NIH Clinical Collection, counter-screen for HCV NS3 helicase inhibitor project (AID 743271). The conditions noted are these: E. coli SSB-DNA binding, active compounds read high, concentration not given here. (In general: Polarisation of emitted light reports the rotation of a fluorescent probe.)
Usually inhibition stands for the change of the read-out against control, counted positive when it falls. Turning to `OCCN1CCN(CCCN2c3ccccc3Sc3ccc(C(F)(F)F)cc32)CC1`, the inhibition was 5.91%.
The same measure, in the same setting: then `NS(=O)(=O)c1cc2c(cc1Cl)NC=NS2(=O)=O`, with -1.24%; and `Cc1ccc(-c2cc(C(F)(F)F)nn2-c2ccc(S(N)(=O)=O)cc2)cc1`, with -0.48%.
The same measure, in the same setting: then `Cc1ccccc1C(OCCN(C)C)c1ccccc1` (configuration not stated), with -0.48% and -2.76%.
On to `CCc1nc(N)nc(N)c1-c1ccc(Cl)cc1`, for which the inhibition was 1.81%.
In the case of `COc1cc2nc(N(C)CCCNC(=O)C3CCCO3)nc(N)c2cc1OC` (configuration not stated), the inhibition is -3.95%.
Still for that read-out and setting: then `CN(C)CCOC(c1ccc(Cl)cc1)c1ccccn1` (configuration not stated), with -3.53%.
`N[C@@H](C(=O)N[C@@H]1C(=O)N2C(C(=O)O)=C(Cl)CS[C@H]12)c1ccccc1`: the inhibition was 1.97%.
Still for that read-out and setting: the same measure for `Nc1ncn([C@@H]2O[C@H](CO)[C@@H](O)[C@H]2O)c(=O)n1`: 4.86%.
Same read-out and setting: the same measure for `NCc1ccc(S(N)(=O)=O)cc1`: 1.05%; for `Cc1ncc([N+](=O)[O-])n1CC(C)O` (configuration not stated): 6.83%; for `Cc1ccc(C)c(OCCCC(C)(C)C(=O)O)c1`: 1.05%.
As for `CN1CCCC(n2nc(Cc3ccc(Cl)cc3)c3ccccc3c2=O)CC1` (configuration not stated), the inhibition was 0.67%.
For the compound `NS(=O)(=O)c1cc2c(cc1C(F)(F)F)NC(Cc1ccccc1)NS2(=O)=O` (configuration not stated), the inhibition is 1.05%.
On the same count and under the same terms, the same measure for `COC1=CC(=O)C[C@@H](C)[C@]12Oc1c(Cl)c(OC)cc(OC)c1C2=O`: -3.53%.
Take `Cc1cn([C@H]2C[C@H](N=[N+]=[N-])[C@@H](CO)O2)c(=O)[nH]c1=O`: the inhibition is -2.76%.
The same measure, in the same setting: then `CN(CCOc1ccc(CC2SC(=O)NC2=O)cc1)c1ccccn1` (configuration not stated), with 4.52% and -0.87%; and `COc1ccc(OC)c(C(O)CNC(=O)CN)c1` (configuration not stated), with -2.76%.
Turning to `OC(CCN1CCCC1)(c1ccccc1)C1CCCCC1` (configuration not stated), the inhibition was -3.53%.
With `NC(=O)N1c2ccccc2CC(=O)c2ccccc21`, the inhibition was -2.41%.
On the same count and under the same terms, then `CCCNCC(O)COc1ccccc1C(=O)CCc1ccccc1` (configuration not stated), with -2%; and `C/C=C/C(=O)N(CC)c1ccccc1C`, with -2.41%; and `CCCCCCNC(=O)n1cc(F)c(=O)[nH]c1=O`, with 1.44%.
Same read-out and setting: then `NC(=O)c1cnccn1`, with -2.76%.
On the same count and under the same terms, the same measure for `CN(C)CCc1c[nH]c2ccc(C[C@H]3COC(=O)N3)cc12`: -4.33%; for `COc1ccccc1OCC(O)COC(N)=O` (configuration not stated): -1.24%; for `COC(=O)Nc1nc2ccc(C(=O)c3ccccc3)cc2[nH]1`: -8.87%.
As for `Cn1cnc([N+](=O)[O-])c1Sc1ncnc2nc[nH]c12`, the inhibition is -2.76%.
Regarding `c1ccc2[nH]c(-c3cscn3)nc2c1`, the inhibition is -0.48%.
On the same count and under the same terms, then `Cc1onc(-c2c(Cl)cccc2Cl)c1C(=O)N[C@@H]1C(=O)N2[C@@H]1SC(C)(C)[C@@H]2C(=O)O`, with -0.48%.
On the same count and under the same terms, then `Clc1ccc2c(c1)C(N1CCNCC1)=Nc1ccccc1O2`, with -1.24%; and `CO[C@@]1(NC(=O)Cc2cccs2)C(=O)N2C(C(=O)O)=C(COC(N)=O)CS[C@@H]21`, with 27.7% (active); and `CCc1cccc2c3c([nH]c12)C(CC)(CC(=O)O)OCC3` (configuration not stated), with -2%.
With `CC(C)(C)NCC(O)COc1cccc2c1C[C@H](O)[C@H](O)C2` (some centres not stated), the inhibition is 0.29%.
On the same count and under the same terms, the same measure for `O=S(=O)(O)CCS`: -2.76%.
On to `O=c1[nH]cc(F)c(=O)[nH]1`, for which the inhibition is -0.48%.

Test system in the next experiment: not listed separately
Kind of experiment: compounds distorting NS3 helicase fluorescence signal – biochemical, NIH Clinical Collection, artefact control for HCV NS3 helicase inhibitor project (AID 743272; call rule not given here;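 also: HCV NS3 helicase with a Cy5 labelled single stranded DNA probe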). The conditions noted are these: fluorescence interference counterscreen, HCV NS3 helicase assay; active compounds read low. On the technique in general: A counterscreen serves to expose hits that act by an unwanted route or on another target.
Consider `OCCN1CCN(CCCN2c3ccccc3Sc3ccc(C(F)(F)F)cc32)CC1`, for which the fluorescence ratio was 0.82.
The same measure, in the same setting: the same measure for `NS(=O)(=O)c1cc2c(cc1Cl)NC=NS2(=O)=O`: 0.94; for `Cc1ccc(-c2cc(C(F)(F)F)nn2-c2ccc(S(N)(=O)=O)cc2)cc1`: 1.02.
On the same count and under the same terms, then `Cc1ccccc1C(OCCN(C)C)c1ccccc1` (configuration not stated), with 0.88 and 1.01.
On the same count and under the same terms, the same measure for `CCc1nc(N)nc(N)c1-c1ccc(Cl)cc1`: 0.94; for `COc1cc2nc(N(C)CCCNC(=O)C3CCCO3)nc(N)c2cc1OC` (configuration not stated): 1.02.
`CN(C)CCOC(c1ccc(Cl)cc1)c1ccccn1` (configuration not stated): the fluorescence ratio was 1.03.
Still for that read-out and setting: then `N[C@@H](C(=O)N[C@@H]1C(=O)N2C(C(=O)O)=C(Cl)CS[C@H]12)c1ccccc1`, with 0.91; and `Nc1ncn([C@@H]2O[C@H](CO)[C@@H](O)[C@H]2O)c(=O)n1`, with 1.04; and `NCc1ccc(S(N)(=O)=O)cc1`, with 1.01.
With `Cc1ncc([N+](=O)[O-])n1CC(C)O` (configuration not stated), the fluorescence ratio is 1.
For `Cc1ccc(C)c(OCCCC(C)(C)C(=O)O)c1`, the fluorescence ratio was 0.96.
On the same count and under the same terms, the same measure for `CN1CCCC(n2nc(Cc3ccc(Cl)cc3)c3ccccc3c2=O)CC1` (configuration not stated): 0.97; for `NS(=O)(=O)c1cc2c(cc1C(F)(F)F)NC(Cc1ccccc1)NS2(=O)=O` (configuration not stated): 0.99.
Same read-out and setting: then `COC1=CC(=O)C[C@@H](C)[C@]12Oc1c(Cl)c(OC)cc(OC)c1C2=O`, with 1; and `Cc1cn([C@H]2C[C@H](N=[N+]=[N-])[C@@H](CO)O2)c(=O)[nH]c1=O`, with 1.04.
Still for that read-out and setting: the same measure for `CN(CCOc1ccc(CC2SC(=O)NC2=O)cc1)c1ccccn1` (configuration not stated): 1.01 and 0.96.
For the compound `COc1ccc(OC)c(C(O)CNC(=O)CN)c1` (configuration not stated), the fluorescence ratio was 1.02.
The same measure, in the same setting: the same measure for `OC(CCN1CCCC1)(c1ccccc1)C1CCCCC1` (configuration not stated): 1.03.
Still for that read-out and setting: then `NC(=O)N1c2ccccc2CC(=O)c2ccccc21`, with 0.97; and `CCCNCC(O)COc1ccccc1C(=O)CCc1ccccc1` (configuration not stated), with 0.99.
The same measure, in the same setting: then `C/C=C/C(=O)N(CC)c1ccccc1C`, with 1.02; and `CCCCCCNC(=O)n1cc(F)c(=O)[nH]c1=O`, with 0.97; and `NC(=O)c1cnccn1`, with 0.96.
As to `CN(C)CCc1c[nH]c2ccc(C[C@H]3COC(=O)N3)cc12`, the fluorescence ratio is 1.
The same measure, in the same setting: the same measure for `COc1ccccc1OCC(O)COC(N)=O` (configuration not stated): 1; for `COC(=O)Nc1nc2ccc(C(=O)c3ccccc3)cc2[nH]1`: 0.98.
Regarding `Cn1cnc([N+](=O)[O-])c1Sc1ncnc2nc[nH]c12`, the fluorescence ratio is 0.99.
Consider `c1ccc2[nH]c(-c3cscn3)nc2c1`, for which the fluorescence ratio is 0.97.
Turning to `Cc1onc(-c2c(Cl)cccc2Cl)c1C(=O)N[C@@H]1C(=O)N2[C@@H]1SC(C)(C)[C@@H]2C(=O)O`, the fluorescence ratio was 1.03.
Consider `Clc1ccc2c(c1)C(N1CCNCC1)=Nc1ccccc1O2`, for which the fluorescence ratio is 0.96.
As to `CO[C@@]1(NC(=O)Cc2cccs2)C(=O)N2C(C(=O)O)=C(COC(N)=O)CS[C@@H]21`, the fluorescence ratio was 1.01.
Take `CCc1cccc2c3c([nH]c12)C(CC)(CC(=O)O)OCC3` (configuration not stated): the fluorescence ratio is 1.02.
Turning to `CC(C)(C)NCC(O)COc1cccc2c1C[C@H](O)[C@H](O)C2` (some centres not stated), the fluorescence ratio was 0.9.
For the compound `O=S(=O)(O)CCS`, the fluorescence ratio was 1.
As for `O=c1[nH]cc(F)c(=O)[nH]1`, the fluorescence ratio was 0.92.
